Screens deposited in PubChem BioAssay by several laboratories.
PfHsp90 set2: reduces growth (ATP signal) of yeast expressing P. falciparum Hsp90 | AID 504621 | inhibition, % at 9.4 µM | S. cerevisiae expressing PfHsp90, BacTiter-Glo ATP, 48 h; yeast lacking PDR1 and PDR3 efflux regulators | hit rate 0.32% among 310,000;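 active means every replicate shows inhibition above about 80%, whatever the replicate mean, limit read from the data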;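 further: 0% = DMSO neutral controls and 100% = 20 µM radicicol positive controls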
tim23-1 inh: growth inhibitors of tim23-1 mutant yeast. S. cerevisiae tim23-1 growth, BacTiter-Glo luminescence, 24 h. inhibition, % at 20 µM. hit rate 1.3% among 330,000;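 active means growth inhibition of the mutant yeast at or above 50%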;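 further: temperature-sensitive mutant grown at 25 °C; plate controls were DMSO-treated mutant yeast for no effect and medium wells lacking yeast for full effect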
NALP1 inh: inhibitors of NALP1 inflammasome in yeast; S. cerevisiae NALP1/ASC/caspase-1 growth, X-gal OD620, 72 h; hit rate 0.61% among 280,000; inhibition, % at 10 µM; AID 2071; in the data active means inhibition mostly above about 24%, no sharp cut-off; inactive means mostly below about 32%
NALP3 yeast inh: NALP3 inhibition in yeast | Yeast reconstituted NLRP3/ASC/caspase-1, beta-gal luminescence, 24 h | inhibition, % at 10 µM | hit rate 0.39% among 330,000 | AID 2825;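 active means inhibition of 50% or more; inactive means inhibition below 50%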;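 further: plate controls were induced DMSO wells for no effect and uninduced yeast grown without galactose for full effect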
tim10-1 inh: growth inhibitors of tim10-1 mutant yeast | S. cerevisiae tim10-1 ts strain growth, BacTiter-Glo, 24 h | inhibition, % at 20 µM | hit rate 2.2% among 330,000;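 active means inhibition of at least 40%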;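 further: mutant grown at 25 °C; 0% = DMSO wells with yeast and 100% = wells holding no yeast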
TIM10 inh: growth inhibitors of TIM10 yeast strain; hit rate 1.4% among 330,000; AID 463195; S. cerevisiae TIM10 strain growth, BacTiter-Glo luminescence, 24 h; inhibition, % at 10 µM;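 active means inhibition of 40% or more at the single tested concentration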;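 further: wild-type TIM10 isogenic control strain grown at permissive 25 °C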
* = called active by the depositor; / = not tested or not shown. Sampled rows, rich in hits. Any-hit rate of the full collection: about 4.1%.

SMILES	PfHsp90 set2	tim23-1 inh	NALP1 inh	NALP3 yeast inh	tim10-1 inh	TIM10 inh
COc1ccc(C(C[N+](=O)[O-])C2(c3ccc(OC)c(OC)c3)C(=O)c3ccccc3C2=O)cc1 (stereo not drawn)	105*	/	104*	/	/	/
O=C(CCCOc1ccc(Cl)cc1)NC1CCCCC1	1	6	21	31	9	2
O=C(CN(Cc1ccc(F)cc1)C(=O)CNS(=O)(=O)c1ccccc1)NCc1ccco1	-15	1	10	13	-9	3
C=CCc1c(C)nc(-c2ccccc2)nc1N/N=C(\C)c1ccccc1	19	33	24	-22	25	29
Cc1cccc(NCC(=O)N/N=C\c2c[nH]c3ccccc23)c1	6	15	-1	-5	21	32
COc1ccc(CNCCC(c2ccc(F)cc2)c2ccc(OC)cc2)cc1 (stereo not drawn)	0	3	79*	23	-2	-3
CC1C/C(=C\c2cccnc2)C(=O)/C(=C/c2cccnc2)C1 (stereo not drawn)	-19	/	68*	/	/	/
CCN(C(=O)COC(=O)CSc1ccc(C(N)=O)cc1[N+](=O)[O-])C1CCCCC1	-20	8	6	-2	14	12
Cc1cc(-c2nc(C)c(C(=O)NN)s2)no1	14	-3	14	-16	8	10
O=C(CCN1C(=O)C2C3C=CC(C3)C2C1=O)NC1CCCCC1 (stereo not drawn)	0	13	37*	3	17	12
Cc1nc2sc3c(c2c(=O)o1)CCCC3	-22	14	21	9	6	6
COc1ccc(C)cc1S(=O)(=O)n1nc(C)cc1C	17	9	15	-18	13	-3
O=c1[nH]cnc(O)c1C(c1ccc2c(c1)OCO2)c1c(O)nc[nH]c1=O	-6	5	28*	16	-17	-8
Cc1cc(C)cc(N(CC(=O)NC(C)C)C(=O)CCC(=O)Nc2ccccn2)c1	-4	3	-12	14	-8	-8
Cc1cccc(/N=C/c2c(O)c3ccccc3oc2=O)n1	-1	-8	27*	7	3	-3
CC(C)(C)c1cc(CP(=O)(c2ccccc2)c2ccccc2)cc(C(C)(C)C)c1O	-10	43	15	21	38	14
O=C(O)C(F)=C(c1ccccc1)c1ccccc1	2	20	/	-5	-15	-26
CCS(=O)(=O)Nc1ccc(NC(C)=O)cc1	11	11	36*	10	14	8
Cc1ccc(N2C(=O)C3C4C=CC(CNC(=S)Nc5ccc(Cl)cc5)(O4)C3C2=O)cc1 (stereo not drawn)	105*	15	18	19	35	31
Cc1ccccc1OCc1csc(N)n1	12	-7	45*	24	-2	-14
CNC(=O)CN1C(=O)CSc2ncccc21	-18	-4	41*	-2	16	8
CCOc1ccc(OCC(=O)OC(C)C(=O)NC2CCCC2)cc1 (stereo not drawn)	9	13	/	11	6	6
O=C1C(=Cc2cccs2)C(=O)c2ccccc21	8	44	6	-28	22	11
c1ccc2sc(-c3ccncc3)nc2c1	-30	17	0	13	14	-13
COc1ccc(C(=O)/C=C2\C(=O)Nc3ccc(Br)cc32)cc1	144*	/	/	/	/	/
SMILES	PfHsp90 set2	tim23-1 inh	NALP1 inh	NALP3 yeast inh	tim10-1 inh	TIM10 inh
COc1ccc(N=Nc2ccc(O)c3ncccc23)cc1	104*	47	/	32	11	-3
CC(=O)Nc1nc(CC(C)C)cc2c1c(=O)oc1ccccc12	15	-7	28*	-7	-11	-7
Cc1ccc(-n2nc(C)c3c(C)c(CCC(=O)NC(C)c4ccccc4)c(C)nc32)cc1 (stereo not drawn)	-9	13	39*	14	24	25
CCCCn1c(N)c(N(CC(C)C)C(=O)CSc2n[nH]c(-c3ccc(C)cc3)n2)c(=O)[nH]c1=O	/	-3	/	27	-7	-10
Clc1cccc(OCCN2CCN(CCOc3cccc(Cl)c3)CC2)c1	1	-132	64*	40	-47	-37
Cc1cc(Cl)ccc1NC(=O)COC(=O)CCNS(=O)(=O)c1ccccc1	-12	5	/	12	3	2
O=S(=O)(c1cccs1)N1CCN(c2ccccc2)CC1	8	7	10	44	-2	3
CCOC(=O)C(C(=O)N(C)Cc1ccccc1)C1CCCCC1 (stereo not drawn)	6	27	19	15	20	-5
COc1cccc(/C=C/c2ccc3cccc(O)c3n2)c1	103*	22	11	6	17	15
CN(CC(=O)OCC(=O)NC1CCCC1)S(=O)(=O)c1ccc(Cl)cc1	15	18	/	19	10	7
Cc1ccc(C)c(NC(=O)CCN2CC(C)CC(C)C2)c1 (stereo not drawn)	10	-7	38*	25	-14	-16
CCN(CC(=O)Nc1c(F)cccc1F)C(=O)C1CC1	25	10	/	14	4	13
Cc1ccc(N2CCN(c3ccc(C)cc3)C2c2cccnc2)cc1	0	21	40*	29	10	24
CC1(C)CC(=O)C(C2C3=C(CC(C)(C)CC3=O)Oc3ccccc32)C(=O)C1 (stereo not drawn)	3	41	21	7	11	21
Cc1ncc([N+](=O)[O-])n1CC(=O)Nc1cc(Cl)ccc1Cl	-22	-3	29	6	-9	4
COc1cc(NC(=O)C2CSC3(C)CCC(=O)N23)c(OC)cc1Cl (stereo not drawn)	20	3	/	17	9	9
CCc1nc(Nc2ccc3c(c2)OCCO3)c2oc3ccccc3c2n1	13	33	34*	10	35	29
O=C(Nc1ccc(-c2cn3ccccc3n2)cc1)c1ccc(Cl)cc1	-27	11	15	18	-5	3
CC(C)(C)c1cc2cccnc2n1Cc1cccc(Cl)c1	/	-31	46*	12	-34	-27
O=C1CN2C(=Nc3ccc(Br)cc3C2c2ccccc2)CCN1 (stereo not drawn)	17	-6	2	5	14	19
CCOc1ccc(S(=O)(=O)NCc2ccccn2)c(C)c1C	93*	16	-34	13	12	-2
CC(=O)c1cccc(NS(=O)(=O)c2ccc(-c3cnc(C4CC4)o3)cc2)c1	-22	27	14	-1	32	-11
Nc1[nH]n2c(=O)cc(-c3ccccc3)nc2c1N=Nc1ccc2c(c1)OCO2	/	3	42*	30	17	9
CC(C)N(Cc1ccccc1)C(=O)COC(=O)c1ccc(O)cc1	8	18	/	24	8	-2
C=CCNCCCOc1ccc(Cl)cc1Br	16	2	46*	9	11	7
C=CCOc1ccc(C(=O)n2cc(C(=O)OC)c3ccccc32)cc1	-25	31	23	17	24	12
